# Results from PubChem BioAssay.
# Where “and” joins values, the source holds several entries; their conditions need not be identical. Equal values may be shown once. Calls of active or inactive are those of the source.
# What was measured:
# Albumin (Bos taurus) = Albumin (Bos taurus) (UniProt P02769); assay: compounds binding labelled BSA control protein – biochemical, small-molecule microarray, Alexa647 label, 635/667 nm fluorescence, artefact control for SMM control protein annotation, profiling panel (AID 1118); settings: BSA-A647 binding, fluorescence 635 nm, higher = more signal;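 further: score merges 667 nm emission intensity and signal-to-noise per printed compound spot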
# [1] = probe aXIP binding to arrayed compounds – biochemical, NeuroSMM set, 635/667 nm fluorescence, primary screen (AID 1119); settings: small-molecule microarray, higher = more signal, called active from +8 up or from −8 down;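 further: probe is the protein aXip251-270 applied at 1 µg/mL to compound-printed slides; binding of probe to printed compounds measured as 667 nm fluorescence plus signal to noise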
# [2] = probe aNOTCH3 binding on compound microarray – biochemical, small-molecule microarray, 635/667 nm fluorescence, primary screen (AID 1120); settings: higher = more signal;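 further: probe is a biotin-tagged antibody raised against NOTCH3 rather than NOTCH3 protein; score merges spot fluorescence near 667 nm with spot signal to noise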
# [3] = probe aNOTCH2 binding on compound microarray – biochemical, small-molecule microarray, 635/667 nm fluorescence, primary screen (AID 1121); settings: higher = more signal;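 further: score merges feature fluorescence read at 667 nm with its signal to noise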
# [4] = molecular target: Carbonic anhydrase 2 (Homo sapiens) (UniProt P00918); assay: compounds binding carbonic anhydrase 2 – biochemical, small-molecule microarray, Alexa647-labelled CAII, profiling panel (AID 1122); settings: CAII-A647 binding fluorescence, higher = more signal
# [5] = COS7 lysate on small-molecule microarray, probe aHis, 635 nm (AID 1123); settings: COS7 cell lysate, fluorescence, higher = more signal;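 further: z-score combines 667nm fluorescence intensity with signal-to-noise per printed compound spot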
# [6] = probe aLAP1 signal on lysate-treated microarray – cell lysate, small-molecule microarray, COS7 lysate, primary screen (AID 1124); settings: probe aLAP1, fluorescence, higher = more signal;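 further: lysate comes from COS7 cells expressing LAP1 and is applied at 0.3 µg/mL; score merges spot fluorescence near 667 nm with signal-to-noise over triplicate slides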
# Sam68 (KHDRBS1) = assay: compounds binding KHDRBS1 protein – biochemical, small-molecule microarray, 635 nm fluorescence, primary screen (AID 1125); settings: higher = more signal;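 further: score merges 667 nm channel intensity with signal to noise over triplicate slides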
# [7] = test system: Chordin-like protein 2 (CHRDL2); assay: compounds binding chordin-like 2 – biochemical, small-molecule microarray, 635 nm fluorescence, primary screen (AID 1126); settings: fluorescence 635 nm, higher = more signal;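 further: printed compound slides probed with Chrdl2 protein at 4 µg/mL for 1 h at 4 C; score merges 667 nm emission intensity with signal to noise over three replicate slides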
# [8] = molecular target: Concanavalin-A (Canavalia ensiformis) (UniProt P02866); assay: compounds binding concanavalin A lectin – biochemical, small-molecule microarray, Alexa647 label, 635 nm, artefact control for SMM control protein annotation, primary screen (AID 1127); settings: ConA-A647 binding fluorescence, higher = more signal;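 further: z combines 667 nm emission intensity with signal-to-noise across three replicate slides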
# [9] = compounds binding Alexa647 anti-His antibody – biochemical, small-molecule microarray, 635 nm fluorescence, artefact control for SMM control protein annotation, primary screen (AID 1128); settings: higher = more signal;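 further: score merges feature fluorescence with signal-to-noise for each printed compound spot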
# [10] = test system: Human papillomavirus type 1a E7 protein (residues 1-88); assay: HPV1a E7 small-molecule binders, primary screen, biochemical, small-molecule microarray, residues 1-88, 635 nm (AID 1129); settings: small-molecule microarray binding, fluorescence 635 nm; higher = more signal
# [11] = molecular target: Focal adhesion kinase 1 (Homo sapiens) (UniProt Q05397); assay: PTK2 protein binding on printed compound slides – biochemical, small-molecule microarray, 635/667 nm fluorescence, BSA, DTT, primary screen (AID 1130); settings: 635 nm fluorescence, higher = more signal;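 further: composite of spot emission at 667 nm and signal to noise over triplicate slides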
# [12] = test system: Fibrinogen (Alexa647-labelled); assay: Alexa647-fibrinogen binding to printed small molecules – biochemical, small-molecule microarray, 635/667 nm fluorescence, artefact control for SMM control-protein annotation, profiling panel (AID 1131); settings: fibrinogen-A647 binding fluorescence, higher = more signal;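 further: z-score merges 667 nm fluorescence with per-spot signal-to-noise over triplicate slides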
# [13] = molecular target: Follistatin (Homo sapiens) (UniProt P19883); assay: FST protein binding to printed compounds – biochemical, small-molecule microarray, 635/667 nm fluorescence, primary screen (AID 1132); settings: 635 nm fluorescence, higher = more signal
# [14] = molecular target: Fibroblast growth factor 2 (Homo sapiens) (UniProt P09038); assay: basic fibroblast growth factor binding to printed compounds – biochemical, small-molecule microarray, 635/667 nm fluorescence, primary screen (AID 1133); settings: FGF2, fluorescence 635/667, higher = more signal
# [15] = JC-1 mitochondrial potential readout, lung cancer cells – cell-based, A549, JC-1 fluorescence, basal, 24 h, 100 nL, profiling panel (AID 1138); settings: higher = more signal;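 further: A549 lung adenocarcinoma cells under basal conditions with no added stimulus; test concentration not given here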
# Lefty1 = Lefty1 protein binding to printed compounds – biochemical, small-molecule microarray, 635/667 nm fluorescence, primary screen (AID 1139); settings: fluorescence 635/667, higher = more signal
# [16] = test system: wheat germ agglutinin (Triticum aestivum), Alexa647-labelled; assay: Alexa647-WGA lectin binding to printed small molecules – biochemical, small-molecule microarray, 635/667 nm fluorescence, artefact control for SMM control-protein annotation, profiling panel (AID 1140); settings: WGA-A647 binding, 635 nm fluorescence, higher = more signal;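 further: score merges 667 nm feature emission with signal to noise over triplicate slides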
# [17] = molecular target: Luciferin 4-monooxygenase (Photinus pyralis) (UniProt P08659); assay: inhibition of purified Photinus pyralis luciferase – biochemical, luminescence, purified enzyme, 2006 set, primary screen (AID 1141); settings: purified firefly luciferase, SteadyGlo luminescence, 30 min; higher = more signal, called active from +8 up or from −8 down;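 further: cell-free assay with purified firefly luciferase at 100 ng per well in PBS; test concentration not given here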
# Chain of Luciferin 4-monooxygenase (Photinus pyralis) (P08659 whole entry, looked up): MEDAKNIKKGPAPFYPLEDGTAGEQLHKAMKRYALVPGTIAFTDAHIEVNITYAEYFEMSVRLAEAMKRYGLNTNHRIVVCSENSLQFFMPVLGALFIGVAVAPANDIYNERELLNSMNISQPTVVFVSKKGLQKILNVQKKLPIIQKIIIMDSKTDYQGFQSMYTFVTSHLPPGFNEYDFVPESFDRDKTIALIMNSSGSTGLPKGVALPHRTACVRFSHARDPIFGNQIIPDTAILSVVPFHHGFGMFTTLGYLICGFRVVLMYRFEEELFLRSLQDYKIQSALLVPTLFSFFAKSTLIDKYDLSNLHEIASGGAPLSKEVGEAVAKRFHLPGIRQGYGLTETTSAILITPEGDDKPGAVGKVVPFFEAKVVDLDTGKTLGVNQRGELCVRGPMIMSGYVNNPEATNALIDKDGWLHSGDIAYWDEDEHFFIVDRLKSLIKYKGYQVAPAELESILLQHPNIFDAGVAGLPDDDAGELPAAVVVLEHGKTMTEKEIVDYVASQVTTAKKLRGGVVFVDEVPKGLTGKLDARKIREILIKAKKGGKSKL
# Chain of Follistatin (Homo sapiens) (P19883 whole entry, looked up): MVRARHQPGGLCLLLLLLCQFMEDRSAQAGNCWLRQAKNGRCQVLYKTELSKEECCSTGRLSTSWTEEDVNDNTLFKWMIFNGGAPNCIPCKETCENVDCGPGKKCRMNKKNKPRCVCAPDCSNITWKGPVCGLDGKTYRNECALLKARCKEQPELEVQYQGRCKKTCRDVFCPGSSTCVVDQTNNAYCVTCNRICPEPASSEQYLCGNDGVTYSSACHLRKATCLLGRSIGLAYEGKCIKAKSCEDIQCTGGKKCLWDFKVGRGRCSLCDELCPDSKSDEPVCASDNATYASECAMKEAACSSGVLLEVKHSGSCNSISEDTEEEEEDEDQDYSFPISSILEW
# Chain of Albumin (Bos taurus) (P02769 whole entry, looked up): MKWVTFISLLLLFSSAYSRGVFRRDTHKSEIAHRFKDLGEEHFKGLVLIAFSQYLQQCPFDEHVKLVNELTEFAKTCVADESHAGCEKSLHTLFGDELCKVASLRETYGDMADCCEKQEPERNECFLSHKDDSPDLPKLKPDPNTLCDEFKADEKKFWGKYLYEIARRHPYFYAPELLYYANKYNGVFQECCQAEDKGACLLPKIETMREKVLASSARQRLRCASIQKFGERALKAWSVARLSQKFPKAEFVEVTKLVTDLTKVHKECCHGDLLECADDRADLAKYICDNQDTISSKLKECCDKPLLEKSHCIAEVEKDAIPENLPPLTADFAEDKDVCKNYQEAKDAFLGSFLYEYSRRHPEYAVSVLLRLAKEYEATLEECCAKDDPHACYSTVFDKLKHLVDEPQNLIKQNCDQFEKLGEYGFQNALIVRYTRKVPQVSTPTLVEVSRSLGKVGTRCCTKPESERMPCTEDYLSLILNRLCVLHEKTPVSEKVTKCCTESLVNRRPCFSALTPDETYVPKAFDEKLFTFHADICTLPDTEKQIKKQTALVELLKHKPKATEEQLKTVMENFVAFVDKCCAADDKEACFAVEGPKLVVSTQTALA
# Chain of Focal adhesion kinase 1 (Homo sapiens) (Q05397 whole entry, looked up): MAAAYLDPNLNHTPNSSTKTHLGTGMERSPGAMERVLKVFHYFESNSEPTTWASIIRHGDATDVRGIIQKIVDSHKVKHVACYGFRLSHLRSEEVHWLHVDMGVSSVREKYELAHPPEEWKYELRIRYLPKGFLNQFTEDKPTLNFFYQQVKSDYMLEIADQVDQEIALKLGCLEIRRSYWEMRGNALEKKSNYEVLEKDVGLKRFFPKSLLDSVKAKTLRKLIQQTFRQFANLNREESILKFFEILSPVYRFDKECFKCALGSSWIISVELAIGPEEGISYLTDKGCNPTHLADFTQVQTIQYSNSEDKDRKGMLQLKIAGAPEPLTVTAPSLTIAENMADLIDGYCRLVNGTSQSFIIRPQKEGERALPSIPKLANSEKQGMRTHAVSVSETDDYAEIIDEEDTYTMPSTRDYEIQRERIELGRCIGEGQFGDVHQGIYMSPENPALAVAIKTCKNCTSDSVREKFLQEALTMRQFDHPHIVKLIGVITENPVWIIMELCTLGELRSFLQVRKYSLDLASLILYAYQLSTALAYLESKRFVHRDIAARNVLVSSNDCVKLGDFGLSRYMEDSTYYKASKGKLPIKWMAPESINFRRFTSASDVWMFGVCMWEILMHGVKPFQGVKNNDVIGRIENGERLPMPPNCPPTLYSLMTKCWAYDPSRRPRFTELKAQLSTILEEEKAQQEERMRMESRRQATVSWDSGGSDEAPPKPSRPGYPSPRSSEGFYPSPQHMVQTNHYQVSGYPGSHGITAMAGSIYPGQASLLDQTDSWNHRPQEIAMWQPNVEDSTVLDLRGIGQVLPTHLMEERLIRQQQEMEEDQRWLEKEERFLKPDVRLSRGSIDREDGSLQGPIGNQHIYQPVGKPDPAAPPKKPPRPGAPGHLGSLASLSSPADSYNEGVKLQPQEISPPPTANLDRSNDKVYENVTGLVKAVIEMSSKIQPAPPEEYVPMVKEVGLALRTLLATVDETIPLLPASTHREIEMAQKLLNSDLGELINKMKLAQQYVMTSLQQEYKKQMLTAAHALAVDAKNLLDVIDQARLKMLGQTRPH
# Chain of Fibroblast growth factor 2 (Homo sapiens) (P09038 whole entry, looked up): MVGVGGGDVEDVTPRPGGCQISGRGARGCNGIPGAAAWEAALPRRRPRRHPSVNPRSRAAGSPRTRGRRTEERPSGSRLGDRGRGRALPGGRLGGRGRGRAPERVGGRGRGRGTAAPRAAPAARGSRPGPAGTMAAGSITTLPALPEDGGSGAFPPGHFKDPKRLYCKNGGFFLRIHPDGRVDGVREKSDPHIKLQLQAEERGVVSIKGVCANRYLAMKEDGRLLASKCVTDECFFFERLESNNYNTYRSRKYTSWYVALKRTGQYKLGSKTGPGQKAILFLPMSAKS
# Chain of Concanavalin-A (Canavalia ensiformis) (P02866 whole entry, looked up): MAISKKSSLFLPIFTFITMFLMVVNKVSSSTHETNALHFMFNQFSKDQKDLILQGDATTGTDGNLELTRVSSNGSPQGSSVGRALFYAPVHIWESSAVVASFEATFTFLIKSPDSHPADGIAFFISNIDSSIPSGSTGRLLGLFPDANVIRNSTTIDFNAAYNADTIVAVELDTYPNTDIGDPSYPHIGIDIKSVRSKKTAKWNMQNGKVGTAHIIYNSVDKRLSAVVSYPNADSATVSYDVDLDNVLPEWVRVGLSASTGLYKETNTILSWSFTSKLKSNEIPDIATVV
SMILES,composite z-score (Albumin (Bos taurus)),composite Z-score [1],composite z-score [2],composite z-score [3],composite z-score [4],composite z-score [5],composite z-score [6],composite z-score (Sam68 (KHDRBS1)),composite z-score [7],composite z-score [8],composite z-score [9],composite z-score [10],composite z-score [11],composite z-score [12],composite z-score [13],composite z-score [14],z-score [15],composite z-score (Lefty1),composite z-score [16],z-score [17]
COC(=O)C1=C2N(Cc3ccccc3)C(C)=C(C(=O)OC)[C@@H](c3ccccc3)N2C(=O)[C@](O)(C(=O)OC)C1,0.514 and -0.0136,0.606 (inactive) and 0.656 (inactive),0.0349 and -0.063,-0.171 and -0.0476,0.416 and -0.0902,0.877 and -0.0061,-0.109 and 0.809,0.776 and 0.133,0.392 and 0.77,0.712 and -0.0245,0.0444 and -0.657,0.644 and 0.0112,0.268 and -0.172,0.985 and 0.0539,0.419 and 0.587,1.71 and 0.858,0.218 and 0.136,0.911 and 0.508,0.526 and -0.342,-0.0132 (inactive) and 0.18 (inactive)
C=C[C@@H](C)[C@@H](O)c1ccc(O)c2ccccc12,-0.154 and -0.436,-0.014 (inactive) and 0.196 (inactive),-0.413 and -0.52,-0.232 and -0.193,0.0119 and 0.72,-0.024 and 0.351,-0.237 and -0.0579,-0.785 and -0.587,-0.0684 and 0.351,-0.419 and -0.81,-0.46 and 0.408,-1.07 and -0.498,-0.221 and -0.422,-1.54 and 0.509,0.105 and 0.431,-0.162 and -0.329,0.287 and -0.728,-0.863 and -0.286,-1.19 and 0.506,-1.48 (inactive) and -0.181 (inactive)
CCOC(=O)C[C@H]1[C@H](OC(=O)c2ccccc2-c2ccccc2)[C@@H](NC(=O)Cc2ccc(OC)cc2)c2cc(OCCCO)ccc2N1C(=O)c1ccc2ccccc2n1,0.0759 and 0.46,-0.252 (inactive) and -0.128 (inactive),-0.0347 and -0.0608,-0.14 and 0.0777,-0.156 and 0.0959,0.411 and 1.57,-0.264 and 0.286,-0.636 and 0.641,-0.0194 and -0.181,0.0022 and 0.662,0.206 and -0.185,0.24 and 0.622,-0.0875 and 0.194,0.524 and 0.464,0.392 and 0.546,0.714 and 0.119,3.49 and 0.601,0.0614 and 1.07,0.172 and 0.238,-0.391 (inactive) and -0.85 (inactive)
C[C@@H]1CC[C@H]2C(=O)O[C@H](CN=[N+]=[N-])CN2[C@H]1c1ccc(Br)cc1,-0.507 and 0.491,0.142 (inactive) and 0.753 (inactive),-0.125 and -0.197,-0.245 and -0.0569,-0.188 and -0.223,-0.0295 and -0.382,0.268 and -0.329,-0.167 and 0.113,0.735 and 0.382,-0.726 and 0.0516,0.755 and 0.806,-0.841 and -0.245,0.073 and 0.0778,0.142 and 0.149,0.506 and -0.488,0.0443 and -0.132,0.703 and 0.206,0.212 and 0.0831,-0.276 and -0.0024,0.788 (inactive) and -1.42 (inactive)
COc1ccc(COC(=O)NN=C2C[C@@H](O)[C@@H](O)[C@@H]3[C@@H]4C(=O)N(C(C)(C)C)C(=O)[C@@H]4CC[C@H]23)cc1,0.682,1.08 (inactive),-0.194,-0.0001,0.633,0.7,1.51,1.22,0.0955,-0.457,1.34,0.797,0.0704,0.816,0.126,0.699,0.453,0.281,0.0873,-1.08 (inactive)
CCCCN1CC=CC23O[C@@H]4C=CCCOC(=O)C4[C@H]2C(=O)N(C(C)CO)[C@@H]3C1=O (stereo not given in full),-0.12 and -0.441,-0.238 (inactive) and -0.166 (inactive),-0.222 and -0.0647,-0.21 and -0.147,0.837 and 0.777,0.462 and 0.472,0.216 and 0.436,0.206 and -0.0241,0.375 and -0.0584,-1.63 and 0.0212,2.27 and -0.329,-0.461 and -0.54,-0.293 and -0.0655,-1.04 and -0.749,-0.546 and 0.101,-0.579 and -0.63,-0.224 and -0.725,-0.222 and 0.172,-0.558 and -0.281,-0.0385 (inactive) and -0.213 (inactive)
C=CCN(CCCC)C(=O)C1N(c2c(Cl)cccc2CO)C(=O)C2C(C(=O)O)C3C=CC21O3 (stereo not given),-0.817 and -0.128,-0.533 (inactive) and 0.273 (inactive),-0.408 and 0.539,-0.173 and 0.608,-0.748 and 0.955,-0.455 and 1.89,-0.111 and -0.125,-0.818 and -1,-1.4 and -1.99,-1.69 and -2.68,-1.86 and 1.18,-1.93 and -0.108,-0.983 and 0.896,-1.58 and -2.29,-1.71 and -0.64,-1.09 and -1.49,-1 and -0.998,-2.11 and -0.973,-1.16 and -0.0139,0.758 (inactive) and 1.51 (inactive)
CC[C@@H]1C(Sc2ccccc2)C(C(=O)O)[C@H](c2ccc(C)cc2)N1S(=O)(=O)c1ccc(C)cc1 (stereo not given in full),0.978 and 0.899,0.242 (inactive) and 1.85 (inactive),0.411 and -0.022,0.0739 and -0.0635,0.232 and 0.755,0.893 and 2.52,0.541 and 0.418,1.33 and 1.3,-0.682 and -0.367,1.22 and 1.09,1.81 and 0.489,1.25 and 1.17,0.994 and 0.704,1.03,0.427 and 0.634,-0.375 and -0.193,-0.102 and 0.13,-0.642 and 0.533,0.707 and 0.804,0.534 (inactive) and -0.0047 (inactive)
Cc1cc2c(nc1C)CCCN2CC(C)ON=C[C@@H](C)[C@H](OCc1ccccc1)C(C)C (stereo not given in full),-0.69,0.339 (inactive),0.0642,-0.0596,-0.345,0.0869,-0.442,-1.3,0.173,-0.804,-0.265,-1.26,0.252,-0.709,0.141,-0.0657,-0.7,0.254,-0.911,0.765 (inactive)
